PubChem BioAssay AID602364 (National Center for Advancing Translational Sciences (NCATS), 2012)
Results filed as inconclusive are left out. The source made the active and inactive calls. The call rests on the fitted dose curve; in most records, active means well fitted inhibition curve with a large enough effect; inconclusive means small, poorly fitted or top-dose-only effect; inactive means flat fitted curve, though single readings scatter.

Each compound was assayed against Luciferin 4-monooxygenase (Photinus pyralis) (UniProt P08659) (assay: FLuc inhibitory activity for the follow-up compounds in a biochemical assay with 1mM ATP). Settings: purified P. pyralis luciferase, luminescence; series mostly up to 57.5 µM.
Chain of Luciferin 4-monooxygenase (Photinus pyralis) (P08659 whole entry, looked up): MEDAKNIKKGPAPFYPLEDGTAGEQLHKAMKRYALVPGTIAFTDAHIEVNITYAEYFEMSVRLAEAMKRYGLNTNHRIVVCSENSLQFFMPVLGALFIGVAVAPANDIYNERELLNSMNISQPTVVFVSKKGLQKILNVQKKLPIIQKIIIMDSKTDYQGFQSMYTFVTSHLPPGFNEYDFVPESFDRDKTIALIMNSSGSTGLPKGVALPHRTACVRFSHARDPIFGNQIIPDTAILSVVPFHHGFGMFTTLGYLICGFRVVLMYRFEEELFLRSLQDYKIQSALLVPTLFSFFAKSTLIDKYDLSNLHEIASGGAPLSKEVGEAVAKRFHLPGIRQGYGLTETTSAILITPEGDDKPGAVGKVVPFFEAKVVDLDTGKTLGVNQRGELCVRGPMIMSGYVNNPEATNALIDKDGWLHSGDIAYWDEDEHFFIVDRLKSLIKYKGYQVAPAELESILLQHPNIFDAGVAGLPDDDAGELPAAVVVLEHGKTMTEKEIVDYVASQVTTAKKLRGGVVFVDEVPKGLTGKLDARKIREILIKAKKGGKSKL
Source text: NCGC Assay Overview: Firefly (Photinus pyralis) luciferase is one of the most commonly used transcriptional reporters. It is considered one of the more dynamically responsive reporters - that is, responsive to changes in reporter transcription - as it requires no post-translational modifications and is enzymatically active directly after protein synthesis (Wood, 1998). With no endogenous expression in mammalian cells and without the requirement of external excitation, it offers very little background signal, thus generally providing excellent signal to background for most assays. Previous profiling work to determine the prevalence of compounds that affect FLuc enzymatic activity (PubChem AID 411) identified that ~3% of the MLSMR library (then at ~72K) inhibited FLuc. […] Of the compounds identified in this profile that inhibited FLuc, 151 compounds were selected for further analysis, in an effort to better understand their mode of inhibiting FLuc. The assay described here was to determine the activity of the compounds in a FLuc assay that contained a KM concentration of D-luciferin and a high concentration (1mM) of ATP.
NCGC Assay Protocol Summary: Reagents: 50mM Tris acetate, pH 7.5; 10mM Mg acetate; 10uM D-luciferin (Sigma #L9504); 1mM ATP; 0.01% Tween-20; 0.05% BSA; 10nM P. pyralis luciferase (Sigma #L9506) Control compounds used were two known firefly luciferase inhibitors (3-(5-(3-chlorophenyl)-1,2,4-oxadiazol-3-yl)benzoic acid and 5-(2-fluorophenyl)-3-phenyl-1,2,4-oxadiazole), and DMSO. Three microliters containing firefly luciferase substrates in buffer (final concentrations: 50mM Tris acetate, pH 7.5, 10mM Mg acetate, 0.01% Tween-20, 0.05% BSA, 10uM D-luciferin, 1mM ATP) are dispensed into each well of a Greiner white, solid-bottom 1536-well format plate using a flying reagent dispenser (FRD). These assay plates were then treated with 23nL of compound or DMSO using a Kalypsys pin tool, which allows for delivery of a 12-point intraplate titration of each compound to the assay plate (quantitative HTS), with a final compound concentrations ranging from approximately ~60uM to 0.3nM. One microliter of firefly luciferase in […] Tris-acetate buffer was then delivered by FRD to each well for a final enzyme concentration of 10nM. Luciferase activity was then measured using a ViewLux CCD imager (PerkinElmer), with an average exposure time of 2-30 seconds (2X binning, medium/high gain).

With `Cc1ccc(S(=O)(=O)N2CCN(C(=O)c3ccccc3-c3nc4ccccc4s3)CC2)c(C)c1` as the compound, how does the Potency read?
Its Potency is “inactive”.

How did the Potency turn out when `O=C(Nc1ccccc1C(=O)O)c1cc(S(=O)(=O)Nc2ccccc2)ccc1Cl` was run?
Its Potency is “inactive”.

Which Potency does the source give for `COc1ccc(C(=O)Nc2ccccc2-c2nc3ccccc3s2)c(OC)c1` here?
Its Potency is “inactive”.

How did the Potency turn out when `CC(C)c1ccc(-c2nc3ccccc3s2)cc1` was run?
The Potency was 41.1 nM (active).

`COc1c(C)cccc1C(=O)Nc1ccc(-c2nc3ccccc3s2)c(Cl)c1` was tested. Which Potency did it give?
The Potency was “inactive”.

With `O=C(O)c1cccc(NC(=O)c2ccc(S(=O)(=O)c3ccccc3)cc2)c1` as the compound, how does the Potency read?
The Potency was 11600 nM (active).

How did the Potency turn out when `CC(C)c1ccc(C(=O)Nc2ccc(-c3nc4ccccc4s3)c(Cl)c2)cc1` was run?
Its Potency is “inactive”.

For `Cc1ccc2sc(-c3ccc(NC(=O)c4cc(-n5cnnc5)ccc4Cl)cc3)nc2c1`, which Potency is on record?
The Potency was 1630 nM (active).

Which Potency does the source give for `COc1cccc(OC)c1C(=O)Nc1cccc(C(=O)Nc2cccc(C(=O)O)c2)c1` here?
The Potency was 4610 nM (active).

How did the Potency turn out when `Cn1c(N/N=C/c2cc3ccccc3nc2Cl)nc2ccccc21` was run?
The Potency was 14600 nM (active).

With `CC(C)C(=O)Nc1cccc(C(=O)Nc2ccccc2C(=O)O)c1` as the compound, how does the Potency read?
The Potency was 11600 nM (active).

For `COc1ccccc1C(=O)Nc1ccc(C(=O)Nc2ccccc2C(=O)O)cc1`, which Potency is on record?
Its Potency is “inactive”.

With `O=C(O)c1cccc(NC(=O)c2cccc(S(=O)(=O)N3CCCCC3)c2)c1` as the compound, how does the Potency read?
The Potency was 2310 nM (active).

For `COc1cc(OC)cc(-c2nc3ccccc3s2)c1`, which Potency is on record?
Its Potency is 4110 nM (active).

For `C/C(=N\NC(=O)c1ccccc1NC(=O)c1ccc(Cl)cc1)c1ccncc1`, which Potency is on record?
Its Potency is 146 nM (active).

With `COc1ccc2nc(NC(=O)CCc3nc(-c4ccccc4F)no3)sc2c1` as the compound, how does the Potency read?
Its Potency is “inactive”.

With `COc1cccc(-c2nc3ccccc3s2)c1` as the compound, how does the Potency read?
Its Potency is 326 nM (active).

Which Potency does the source give for `O=C(Nc1ccccc1-c1nc2ccccc2s1)c1ccc(Br)o1` here?
The Potency was “inactive”.

Which Potency does the source give for `c1ccc2sc(-c3ccc4c(c3)OCO4)nc2c1` here?
The Potency was 91.9 nM (active).

For `Cc1ccc(S(=O)(=O)N2CCOCC2)cc1C(=O)Nc1ccccc1C(=O)O`, which Potency is on record?
Its Potency is “inactive”.

With `O=C(Nc1ccccc1C(=O)O)c1ccc(NC(=O)C2CC2)cc1` as the compound, how does the Potency read?
Its Potency is 3660 nM (active).

Which Potency does the source give for `COc1ccc2nc(NC(=O)c3cnccn3)sc2c1` here?
The Potency was 517 nM (active).

How did the Potency turn out when `CCOc1ccc2nc(NC(=O)c3cccnc3)sc2c1` was run?
Its Potency is 2060 nM (active).

For `COc1ccc2nc(NC(=O)c3ccco3)sc2c1`, which Potency is on record?
The Potency was 183 nM (active).

How did the Potency turn out when `COc1ccc(C(=O)Nc2cccc(C(=O)O)c2)cc1S(=O)(=O)N1CCCC1` was run?
The Potency was 14600 nM (active).

For `CCOc1ccc2nc(NC(=O)c3ccoc3C)sc2c1`, which Potency is on record?
Its Potency is 130 nM (active).

With `COc1cc(C(=O)Nc2cc(C)c(O)c(-c3nc4ccccc4s3)c2)cc(OC)c1OC` as the compound, how does the Potency read?
Its Potency is “inactive”.

Which Potency does the source give for `COc1cc(OC)cc(C(=O)Nc2ccccc2-c2nc3ccccc3s2)c1` here?
The Potency was “inactive”.

Which Potency does the source give for `O=C(Nc1ccccc1C(=O)O)c1cccc(NC(=O)c2ccccc2Br)c1` here?
Its Potency is 36600 nM (active).

Which Potency does the source give for `O=C(Nc1ccccc1C(=O)O)c1cccc(NC(=O)c2ccco2)c1` here?
The Potency was 18300 nM (active).

With `CCOc1ccc2nc(NC(=O)c3ccccc3)sc2c1` as the compound, how does the Potency read?
Its Potency is 91.9 nM (active).

Which Potency does the source give for `COc1ccc2nc(NC(=O)c3cccs3)sc2c1` here?
The Potency was 7300 nM (active).

How did the Potency turn out when `COc1ccc(C(=O)Nc2ccccc2C(=O)Nc2ccc(C(=O)O)cc2)cc1` was run?
The Potency was 18300 nM (active).

How did the Potency turn out when `O=C(O)c1ccc(NC(=O)c2ccccc2NC(=O)c2ccccc2Br)cc1` was run?
Its Potency is “inactive”.

Which Potency does the source give for `Nc1ccc(-c2nc3ccc(N)cc3s2)cc1` here?
Its Potency is 103 nM (active).

Which Potency does the source give for `O=C(O)c1cccc(NC(=O)c2ccc(Cl)c(S(=O)(=O)N3CCCCCC3)c2)c1` here?
The Potency was 366 nM (active).

`Cc1c(NC(=O)C(C)(C)C)cccc1-c1nc2ccccc2s1` was tested. Which Potency did it give?
The Potency was 25900 nM (active).

How did the Potency turn out when `O=C(Cc1ccccc1)Nc1ccccc1C(=O)Nc1ccc(C(=O)O)cc1` was run?
Its Potency is “inactive”.

Which Potency does the source give for `Cc1ccc(C(=O)Nc2ccccc2C(=O)O)cc1S(=O)(=O)N1CCCCCC1` here?
The Potency was 1830 nM (active).

`Nc1ccccc1-c1nc2ccccc2s1` was tested. Which Potency did it give?
Its Potency is 2910 nM (active).
